In PubChem BioAssay:
The source made the active and inactive calls. Unless noted, how the calls were made is not given here.

What was measured:
[1] = compounds binding Alexa647 anti-His antibody – biochemical, small-molecule microarray, 635 nm fluorescence, artefact control for SMM control protein annotation, primary screen (AID 1128); details: higher = more signal;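 further: score merges feature fluorescence with signal-to-noise for each printed compound spot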
[2] = test system: Human papillomavirus type 1a E7 protein (residues 1-88); test: HPV1a E7 small-molecule binders, primary screen, biochemical, small-molecule microarray, residues 1-88, 635 nm (AID 1129); details: small-molecule microarray binding, fluorescence 635 nm; higher = more signal
[3] = target: Focal adhesion kinase 1 (Homo sapiens) (UniProt Q05397); test: PTK2 protein binding on printed compound slides – biochemical, small-molecule microarray, 635/667 nm fluorescence, BSA, DTT, primary screen (AID 1130); details: 635 nm fluorescence, higher = more signal;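 further: composite of spot emission at 667 nm and signal to noise over triplicate slides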
[4] = test system: Fibrinogen (Alexa647-labelled); test: Alexa647-fibrinogen binding to printed small molecules – biochemical, small-molecule microarray, 635/667 nm fluorescence, artefact control for SMM control-protein annotation, profiling panel (AID 1131); details: fibrinogen-A647 binding fluorescence, higher = more signal;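 further: z-score merges 667 nm fluorescence with per-spot signal-to-noise over triplicate slides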
[5] = target: Follistatin (Homo sapiens) (UniProt P19883); test: FST protein binding to printed compounds – biochemical, small-molecule microarray, 635/667 nm fluorescence, primary screen (AID 1132); details: 635 nm fluorescence, higher = more signal
[6] = target: Fibroblast growth factor 2 (Homo sapiens) (UniProt P09038); test: basic fibroblast growth factor binding to printed compounds – biochemical, small-molecule microarray, 635/667 nm fluorescence, primary screen (AID 1133); details: FGF2, fluorescence 635/667, higher = more signal
[7] = JC-1 mitochondrial potential readout, lung cancer cells – cell-based, A549, JC-1 fluorescence, basal, 24 h, 100 nL, profiling panel (AID 1138); details: higher = more signal;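 further: A549 lung adenocarcinoma cells under basal conditions with no added stimulus; test concentration not given here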
[8] = test system: Lefty1; test: Lefty1 protein binding to printed compounds – biochemical, small-molecule microarray, 635/667 nm fluorescence, primary screen (AID 1139); details: fluorescence 635/667, higher = more signal
[9] = test system: wheat germ agglutinin (Triticum aestivum), Alexa647-labelled; test: Alexa647-WGA lectin binding to printed small molecules – biochemical, small-molecule microarray, 635/667 nm fluorescence, artefact control for SMM control-protein annotation, profiling panel (AID 1140); details: WGA-A647 binding, 635 nm fluorescence, higher = more signal;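 further: score merges 667 nm feature emission with signal to noise over triplicate slides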
[10] = target: Luciferin 4-monooxygenase (Photinus pyralis) (UniProt P08659); test: inhibition of purified Photinus pyralis luciferase – biochemical, luminescence, purified enzyme, 2006 set, primary screen (AID 1141); details: purified firefly luciferase, SteadyGlo luminescence, 30 min; higher = more signal, called active from +8 up or from −8 down;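 further: cell-free assay with purified firefly luciferase at 100 ng per well in PBS; test concentration not given here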
[11] = test system: Wnt5a (protein binding on small-molecule microarray); test: small molecules binding Wnt5a protein – biophysical, small-molecule microarray, 635/667 nm fluorescence, primary screen (AID 1142); details: 635 nm fluorescence, higher = more signal;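 further: fluorescence read at 667 nm with signal to noise per printed feature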
[12] = ATP-based viability of Huh7 replicon cells – cell-based, CellTiter-Glo luminescence, basal, 48 h, cytotoxicity control for HCV replication inhibitor project, primary screen (AID 1143); details: higher = more signal, called active from +8 up or from −8 down;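 further: Huh7 hepatoma cells carrying a hepatitis C replication reporter with no stimulus; test concentration not given here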
[13] = Pseudomonas biofilm growth suppression – PAO1 strain, BacTiter-Glo luminescence, LB-PBS, primary screen (AID 1144); details: P. aeruginosa PAO1 biofilm, 12 h, higher = more signal
[14] = basal CRE-LacZ reporter activity in PC12 – cell-based, unstimulated, primary screen (AID 1145); details: no forskolin, luminescence, 4.5 h, higher = more signal, called active from +8 up or from −8 down
[15] = forskolin-driven CRE-LacZ activity in PC12 – cell-based, CRE-LacZ reporter, forskolin-stimulated, primary screen (AID 1146); details: luminescence, 4.5 h, higher = more signal, called active from +8 up or from −8 down;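 further: PC12 cells with 6xCRE LacZ reporter stimulated by forskolin 10 µM; beta-galactosidase reporter signal reflecting CREB driven transcription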
[16] = target: Streptavidin (Streptomyces avidinii) (UniProt P22629); test: compounds binding control protein streptavidin – biophysical, small-molecule microarray, 635/667 nm fluorescence, artefact control for SMM compound annotation, primary screen (AID 1147); details: higher = more signal;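 further: signal reflects streptavidin binding to arrayed compounds as a control protein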
[17] = probe aInhba binding on compound microarray – biochemical, small-molecule microarray, 635/667 nm fluorescence, primary screen (AID 1148); details: higher = more signal;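 further: score merges 667nm spot fluorescence with signal-to-noise for antibody binding to printed compounds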
[18] = target: Torsin-1A (Homo sapiens) (UniProt O14656); test: TOR1A wild-type binding on microarray – cell lysate, small-molecule microarray, lysate, 635/667 nm, primary screen (AID 1149); details: COS7 hTOR1A-WT lysate, 635 nm fluorescence, higher = more signal
[19] = target: Torsin-1A (Homo sapiens) (UniProt O14656); test: torsin A mutant lysate binding on microarrays – cell lysate, small-molecule microarray, COS7 lysate, 635/667 nm fluorescence, primary screen (AID 1150); details: COS7 hTOR1A mutant lysate, 635 nm fluorescence, higher = more signal;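 further: score pools 667 nm emission and signal to noise measuring lysate protein binding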
[20] = test system: Sonic hedgehog protein (Shh); test: Sonic hedgehog microarray binding compounds – biochemical, small-molecule microarray, 635/667 nm fluorescence, primary screen (AID 1151); details: 635 nm fluorescence, higher = more signal;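 further: Shh protein binding to compounds spotted on small-molecule microarray slides; score combines spot fluorescence intensity with signal-to-noise across triplicate slides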

Chain of Follistatin (Homo sapiens) (P19883 whole entry, looked up): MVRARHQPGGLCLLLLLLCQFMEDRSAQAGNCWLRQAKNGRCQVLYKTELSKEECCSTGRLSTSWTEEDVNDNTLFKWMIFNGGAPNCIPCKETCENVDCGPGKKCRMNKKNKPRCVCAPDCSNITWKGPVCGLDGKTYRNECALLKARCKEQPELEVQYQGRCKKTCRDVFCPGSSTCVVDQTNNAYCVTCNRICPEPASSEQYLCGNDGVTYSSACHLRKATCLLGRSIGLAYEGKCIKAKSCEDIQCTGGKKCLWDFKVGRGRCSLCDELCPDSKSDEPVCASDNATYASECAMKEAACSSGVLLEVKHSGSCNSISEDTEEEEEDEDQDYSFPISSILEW
Chain of Streptavidin (Streptomyces avidinii) (P22629 whole entry, looked up): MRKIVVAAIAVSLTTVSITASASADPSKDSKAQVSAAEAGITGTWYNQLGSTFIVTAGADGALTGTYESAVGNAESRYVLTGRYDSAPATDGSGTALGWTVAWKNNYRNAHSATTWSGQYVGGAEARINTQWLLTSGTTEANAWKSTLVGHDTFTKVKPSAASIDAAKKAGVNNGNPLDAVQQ
Chain of Torsin-1A (Homo sapiens) (O14656 whole entry, looked up): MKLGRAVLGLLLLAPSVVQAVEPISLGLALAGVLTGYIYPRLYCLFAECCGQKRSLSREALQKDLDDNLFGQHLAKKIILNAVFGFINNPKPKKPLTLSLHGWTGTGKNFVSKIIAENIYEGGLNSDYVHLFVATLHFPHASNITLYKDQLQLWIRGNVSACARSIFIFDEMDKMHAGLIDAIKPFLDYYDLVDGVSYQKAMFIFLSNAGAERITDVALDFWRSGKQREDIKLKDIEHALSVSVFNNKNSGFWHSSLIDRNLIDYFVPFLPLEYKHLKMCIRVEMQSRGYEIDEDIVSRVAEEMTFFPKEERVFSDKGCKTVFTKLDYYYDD
Chain of Fibroblast growth factor 2 (Homo sapiens) (P09038 whole entry, looked up): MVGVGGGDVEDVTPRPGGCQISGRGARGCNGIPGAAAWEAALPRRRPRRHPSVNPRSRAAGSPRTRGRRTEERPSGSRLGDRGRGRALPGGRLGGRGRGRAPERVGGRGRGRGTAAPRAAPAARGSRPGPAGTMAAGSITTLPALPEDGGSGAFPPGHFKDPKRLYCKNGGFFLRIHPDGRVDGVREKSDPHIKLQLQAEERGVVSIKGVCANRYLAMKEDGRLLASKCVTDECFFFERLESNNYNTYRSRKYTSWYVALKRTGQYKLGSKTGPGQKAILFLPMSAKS
Chain of Luciferin 4-monooxygenase (Photinus pyralis) (P08659 whole entry, looked up): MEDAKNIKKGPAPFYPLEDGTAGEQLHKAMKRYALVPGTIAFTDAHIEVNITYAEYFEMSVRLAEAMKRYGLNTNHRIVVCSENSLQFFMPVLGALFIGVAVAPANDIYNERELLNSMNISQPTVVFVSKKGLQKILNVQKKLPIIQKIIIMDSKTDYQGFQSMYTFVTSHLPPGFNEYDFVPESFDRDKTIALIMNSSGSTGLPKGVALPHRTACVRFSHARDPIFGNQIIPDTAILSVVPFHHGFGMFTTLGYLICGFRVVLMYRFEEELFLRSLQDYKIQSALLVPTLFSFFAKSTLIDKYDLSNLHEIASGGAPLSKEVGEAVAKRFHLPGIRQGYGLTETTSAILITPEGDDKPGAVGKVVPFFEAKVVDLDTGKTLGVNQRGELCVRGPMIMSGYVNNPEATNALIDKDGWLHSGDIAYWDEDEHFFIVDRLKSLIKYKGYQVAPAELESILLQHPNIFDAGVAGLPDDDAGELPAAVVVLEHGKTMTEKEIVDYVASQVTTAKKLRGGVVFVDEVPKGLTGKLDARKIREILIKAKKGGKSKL
Chain of Focal adhesion kinase 1 (Homo sapiens) (Q05397 whole entry, looked up): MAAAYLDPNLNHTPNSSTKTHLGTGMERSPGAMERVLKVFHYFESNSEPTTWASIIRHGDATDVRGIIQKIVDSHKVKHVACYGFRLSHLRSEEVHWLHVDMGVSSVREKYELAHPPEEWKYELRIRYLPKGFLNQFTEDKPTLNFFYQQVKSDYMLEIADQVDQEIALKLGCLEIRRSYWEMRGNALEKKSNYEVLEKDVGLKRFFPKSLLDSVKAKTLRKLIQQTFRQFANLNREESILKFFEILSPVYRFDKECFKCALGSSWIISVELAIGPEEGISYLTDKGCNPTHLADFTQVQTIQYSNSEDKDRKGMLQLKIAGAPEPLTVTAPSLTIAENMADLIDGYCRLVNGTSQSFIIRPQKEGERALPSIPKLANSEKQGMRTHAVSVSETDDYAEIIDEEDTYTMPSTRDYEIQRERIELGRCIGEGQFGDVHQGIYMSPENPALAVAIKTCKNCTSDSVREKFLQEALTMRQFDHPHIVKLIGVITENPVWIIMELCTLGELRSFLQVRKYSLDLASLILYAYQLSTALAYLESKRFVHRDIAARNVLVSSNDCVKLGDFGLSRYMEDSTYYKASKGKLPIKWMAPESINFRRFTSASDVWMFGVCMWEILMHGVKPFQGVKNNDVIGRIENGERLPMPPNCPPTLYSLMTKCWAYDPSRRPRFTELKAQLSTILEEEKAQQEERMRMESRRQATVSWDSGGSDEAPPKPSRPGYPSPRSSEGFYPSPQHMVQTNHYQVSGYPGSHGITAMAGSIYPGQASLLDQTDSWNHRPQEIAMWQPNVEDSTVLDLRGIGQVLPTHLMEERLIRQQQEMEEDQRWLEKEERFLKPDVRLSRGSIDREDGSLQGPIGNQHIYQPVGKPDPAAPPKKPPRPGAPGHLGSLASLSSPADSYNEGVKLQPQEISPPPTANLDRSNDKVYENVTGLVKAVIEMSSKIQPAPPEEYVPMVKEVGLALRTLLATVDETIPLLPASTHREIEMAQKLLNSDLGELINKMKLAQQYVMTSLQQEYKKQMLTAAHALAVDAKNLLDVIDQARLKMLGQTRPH

SMILES	composite z-score [1]	composite z-score [2]	composite z-score [3]	composite z-score [4]	composite z-score [5]	composite z-score [6]	z-score [7]	composite z-score [8]	composite z-score [9]	z-score [10]	composite z-score [11]	z-score [12]	z-score [13]	z-score [14]	z-score [15]	composite z-score [16]	composite z-score [17]	composite z-score [18]	composite z-score [19]	composite z-score [20]
CCOC(=O)C[C@H]1[C@H](OC(=O)c2ccccc2-c2ccccc2)[C@@H](NC(=O)c2ccc3ccccc3n2)c2cc(OCCCO)ccc2N1C(=O)Cc1ccc(OC)cc1	-0.186	0.511	0.0434	0.47	0.248	0.268	0.397	0.577	0.509	0.43 (inactive)	0.0204	-0.109 (inactive)	0.485 (inactive)	1.03 (inactive)	0.349 (inactive)	-0.0997	0.0442	0.253	0.0746	0.336
COC(=O)C1=CC(CCCO)=CC(c2ccc(CN3CCCC3)cc2)N(Cc2cccc(OC(F)(F)F)c2)C=C1C(=O)OC (stereo not given)	1.6	1.11	0.875	1	0.325	-0.292	2.87	0.279	1.11	-3.06 (inactive)	-0.0146	-2.24 (inactive)	1.23 (inactive)	-0.554 (inactive)	-0.727 (inactive)	0.644	0.0769	0.648	1.18	-0.136
CCOC(=O)C[C@H]1[C@H](OC(=O)c2cc3ccccc3oc2=O)[C@@H](NC(=O)CC(C)C)c2cc(OCCCO)ccc2N1C(=O)c1ccc2ccccc2n1	0.672	0.686	0.223	0.807	1.03	1.51	-0.551	0.903	0.0235	0.425 (inactive)	-0.0457	0.152 (inactive)	0.152 (inactive)	4.46 (inactive)	0.446 (inactive)	0.138	-0.128	-0.0914	0.234	1.41
CCOC(=O)C[C@H]1[C@H](OC(=O)c2ccc(C(=O)c3ccccc3)cc2)[C@@H](NC(=O)C2CCCCC2)c2cc(OCCCO)ccc2N1C(=O)c1ccc2ccccc2n1	0.497	0.835	0.0096	0.102	0.796	0.979	0.956	1.41	0.0469	0.425 (inactive)	0.233	0.233 (inactive)	-1.09 (inactive)	-0.215 (inactive)	-0.825 (inactive)	0.731	-0.0933	0.772	0.298	0.93
C[N+](C)(C)CCCCCCNC(=O)[C@@H]1C[C@@H]2C(=O)N3CCC[C@H]3C(=O)N2[C@@H]1c1ccc(O)cc1	1.36	0.451	0.0225	-0.472	1.4	1.42	-1.19	1.3	0.6	0.824 (inactive)	0.311	0.143 (inactive)	-0.573 (inactive)	-0.663 (inactive)	-0.62 (inactive)	-0.31	-0.0762	1.25	1.15	2.12
COC(=O)C/C=C/C[C@]1(O)C(=O)N(C)c2ccccc21	-0.0221	0.243	1.03	-0.0833	0.721	0.561	1.03	1.17	0.0278	-1.63 (inactive)	0.0325	-1.2 (inactive)	-0.716 (inactive)	1.04 (inactive)	-1.55 (inactive)	-0.373	-0.104	0.325	0.582	0.775
CS(=O)(=O)CCOC(=O)C1=CC(CCCO)=CC(c2ccc(CN3CCCC3)cc2)N(Cc2sc3ccccc3c2Cl)C=C1C(=O)OCCS(C)(=O)=O (stereo not given)	2.17	1.18	0.45	1	0.526	1.21	2.31	0.722	1.31	-1.57 (inactive)	0.689	-1.29 (inactive)	1.13 (inactive)	2.08 (inactive)	0.274 (inactive)	2.48	0.794	1.4	2.18	1.18
CC(C)N1C(=O)c2ccccc2[C@@H](C(=O)NCCN2CCOCC2)[C@@H]1c1ccc(CO)cc1	1.3	-0.736	-0.378	-1.99	-0.0463	-1.57	0.156	-0.786	-1.23	0.128 (inactive)	-1.15	0.179 (inactive)	-0.0165 (inactive)	0.324 (inactive)	-0.107 (inactive)	-1.14	-0.238	-3.17	-1.46	-1.49
Cc1ccc(S[C@]2(C(=O)NCC(F)(F)F)CC(=O)N(Cc3cc(C(F)(F)F)cc(C(F)(F)F)c3)[C@@H]2c2ccc(CO)cc2)cc1	1.86	-1.33	-0.237	-1.09	-0.192	-0.897	0.0304	-0.126	-0.744	-0.46 (inactive)	-0.824	-0.262 (inactive)	0.75 (inactive)	0.182 (inactive)	-0.0993 (inactive)	-0.638	-0.0933	-1.5	-1.2	0.319
CO[C@H]1O[C@H](CO)[C@@H](OC(=O)Nc2ccccc2)[C@H](OC(=O)c2cc3ccccc3[nH]2)[C@H]1OC(=O)c1cc2ccccc2[nH]1	0.568	0.181	0.353	0.475	1.13	1.61	0.132	0.532	0.562	-0.378 (inactive)	0.411	-4.49 (inactive)	-0.735 (inactive)	-0.211 (inactive)	-0.331 (inactive)	-0.265	0.0636	0.289	0.311	1.3
